Results: PubChem BioAssay (NCATS)
Records with an inconclusive call do not appear. Activity calls are given as the source filed them. Unless noted, calls follow the shape of the dose curve; as a rule, active = well fitted curve in the direction sought with a large enough effect; inconclusive = small, poorly fitted or top-dose-only effect, or another doubt; inactive = no such curve, though single readings can be large; an effect the other way counts as inactive or inconclusive.

Experiments:
[1] = biological target: T1, Tyrosine-protein phosphatase non-receptor type substrate 1 (Homo sapiens) + Leukocyte surface antigen CD47 (Homo sapiens) (UniProt P78324+Q08722); experiment: CD47-SIRPalpha protein protein interaction - HTRF assay qHTS validation (AID 1347058; active = well fitted curve in the direction sought with a large enough effect in the signal ratio, not every such curve was filed as active; the % refers to the signal ratio; also: series mostly up to about 38 µM; 0% is about no effect)
How it was run: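 Soluble extracellular domains (6His-CD47, Avi-tag-biotinylated SIRPalpha) in PBS pH 7.4 with 0.05% IGEPAL CA-630. Compounds were preincubated 30 min at RT with CD47 and anti-His-Eu, then SIRPalpha and SAV-XL665 were added. TR-FRET 665/615 ratio.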

[2] = biological target: T1, Tyrosine-protein phosphatase non-receptor type substrate 1 (Homo sapiens) + Leukocyte surface antigen CD47 (Homo sapiens); experiment: CD47-SIRPalpha protein protein interaction - Alpha assay qHTS validation (AID 1347059);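 also: bead proximity luminescence from CD47 binding SIRPalpha after compound preincubation with SIRPalpha; % is scaled to controls: 0 for no effect and ±100 for the full control effect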
How it was run: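 SIRPalpha-biotin 25 nM + cpd, 30 min RT, dark; add CD47-His 12.5 nM, 30 min; add Ni-NTA/SAV beads 10 ug/mL, 30 min; AlphaScreen. Buffer PBS pH 7.4 + 0.05% IGEPAL CA-630. Non-biotinylated SIRPalpha as control inhibitor.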

[3] = biological target: Parathyroid hormone/parathyroid hormone-related peptide receptor (Homo sapiens) (UniProt Q03431); experiment: qHTS for PTHR1 Agonists: Optimization Screen against the NCGC LOPAC library (AID 1347079);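 also: GloSensor cAMP luminescence in HEK-293 GP2 cells expressing human PTHR1 with IBMX; 0% is about no effect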
How it was run: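 HEK-293 GP2 cells, PTHR1 + GloSensor cAMP; 3000 cells/well, o/n. Luciferin + IBMX 0.5mM each (stock), 1 hr 37C. Cpd titration, 1 hr 37C. Lum after 15 min RT. Ctrl M-PTH(1-15) top 10uM.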

[4] = qHTS of pediatric cancer cell lines to identify multiple opportunities for drug repurposing: Primary screen for TC32 cells (AID 1347089); also: % is scaled to controls: 0 for no effect and ±100 for the full control effect; nearly all actives have a fitted effect of over 60% in size
How it was run: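 A viability screen of TC32 cells was run over 48 h, with primary MIPE doses spanning 0.78 nM–46 µM and NPC doses 0.59 nM–46 µM. ATP luminescence (CellTiter-Glo) served as the read-out.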

[5] = qHTS of pediatric cancer cell lines to identify multiple opportunities for drug repurposing: Primary screen for DAOY cells (AID 1347090);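 also: series mostly up to about 46 µM; plate controls were DMSO for no effect and bortezomib for full effect; nearly all actives have a fitted effect of over 55% in size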
How it was run: (§1)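 Viability measured as metabolically active cells via CellTiter-Glo luminescence following 48 hours of compound exposure, 11-point dilutions in confirmatory testing. 500-1,000 cells/well plated 5 hours before dosing; controls were DMSO and 2.3 µM bortezomib.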

[6] = qHTS of pediatric cancer cell lines to identify multiple opportunities for drug repurposing: Primary screen for SJ-GBM2 cells (AID 1347091);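 also: plate controls were DMSO neutral control for no effect and bortezomib for full effect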
How it was run: as §1

[7] = qHTS of pediatric cancer cell lines to identify multiple opportunities for drug repurposing: Primary screen for A673 cells (AID 1347092); also: % is scaled to controls: 0 for no effect and ±100 for the full control effect; nearly all actives have a fitted effect of over 45% in size
How it was run: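 Titration-based qHTS on A673 cells: MIPE compounds spanned 11 points (0.78 nM to 46 µM final), NPC compounds 8 points (0.59 nM to 46 µM final). Viability after 48 h was measured by ATP luminescence.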

[8] = qHTS of pediatric cancer cell lines to identify multiple opportunities for drug repurposing: Primary screen for BT-37 cells (AID 1347094);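 also: series mostly up to about 57 µM; plate controls were DMSO for no effect and bortezomib for full effect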
How it was run: (§2)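 Readout: CellTiter-Glo luminescence, 48 h treatment. Controls DMSO (neutral) and bortezomib 2.3 µM final (positive). Potency and efficacy taken from primary-screen concentration-response curves.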

[9] = qHTS of pediatric cancer cell lines to identify multiple opportunities for drug repurposing: Primary screen for NB-EBc1 cells (AID 1347095);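 also: plate controls were DMSO neutral control for no effect and bortezomib for full effect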
How it was run: as §2

[10] = qHTS of pediatric cancer cell lines to identify multiple opportunities for drug repurposing: Primary screen for SK-N-MC cells (AID 1347093);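 also: series mostly up to about 46 µM; plate controls were DMSO neutral control for no effect and bortezomib for full effect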
How it was run: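 Metabolically active cells were quantified by ATP-dependent luminescence (CellTiter-Glo, 15 min at room temperature) following 48 h treatment. Cells had been plated at 500-1,000 per well and settled for 5 h beforehand.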

Parathyroid hormone/parathyroid hormone-related peptide receptor (Homo sapiens), sequence (Q03431 whole entry, looked up): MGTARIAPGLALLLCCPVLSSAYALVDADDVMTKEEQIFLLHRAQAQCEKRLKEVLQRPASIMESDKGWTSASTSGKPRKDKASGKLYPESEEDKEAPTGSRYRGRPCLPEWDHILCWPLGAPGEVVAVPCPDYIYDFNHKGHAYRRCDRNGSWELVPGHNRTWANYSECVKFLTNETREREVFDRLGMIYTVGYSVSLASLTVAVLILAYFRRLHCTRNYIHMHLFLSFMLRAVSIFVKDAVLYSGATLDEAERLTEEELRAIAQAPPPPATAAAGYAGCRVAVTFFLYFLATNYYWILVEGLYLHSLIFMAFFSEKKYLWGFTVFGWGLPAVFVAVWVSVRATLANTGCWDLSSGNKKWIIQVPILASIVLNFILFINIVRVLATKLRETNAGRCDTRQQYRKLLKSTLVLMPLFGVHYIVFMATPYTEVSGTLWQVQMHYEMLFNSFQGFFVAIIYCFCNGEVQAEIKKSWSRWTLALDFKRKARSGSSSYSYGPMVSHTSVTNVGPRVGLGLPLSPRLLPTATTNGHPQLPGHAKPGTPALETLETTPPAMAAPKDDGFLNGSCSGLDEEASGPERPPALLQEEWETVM
T1 sequence (P78324 whole entry, looked up, the tested form may be a part): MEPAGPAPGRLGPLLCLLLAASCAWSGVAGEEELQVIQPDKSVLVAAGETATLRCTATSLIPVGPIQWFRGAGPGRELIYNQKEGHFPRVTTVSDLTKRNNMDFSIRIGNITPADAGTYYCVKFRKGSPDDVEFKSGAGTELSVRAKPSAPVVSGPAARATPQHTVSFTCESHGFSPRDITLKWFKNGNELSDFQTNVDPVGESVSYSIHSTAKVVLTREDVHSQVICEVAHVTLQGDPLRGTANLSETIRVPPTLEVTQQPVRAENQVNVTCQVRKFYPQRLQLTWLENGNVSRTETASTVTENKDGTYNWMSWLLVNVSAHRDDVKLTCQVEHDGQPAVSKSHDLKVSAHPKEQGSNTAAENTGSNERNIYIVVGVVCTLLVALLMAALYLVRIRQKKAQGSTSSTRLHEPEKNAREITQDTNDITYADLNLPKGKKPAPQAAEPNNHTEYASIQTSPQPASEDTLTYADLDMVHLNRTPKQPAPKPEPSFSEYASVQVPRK
T1 sequence (Q08722 whole entry, looked up, the tested form may be a part): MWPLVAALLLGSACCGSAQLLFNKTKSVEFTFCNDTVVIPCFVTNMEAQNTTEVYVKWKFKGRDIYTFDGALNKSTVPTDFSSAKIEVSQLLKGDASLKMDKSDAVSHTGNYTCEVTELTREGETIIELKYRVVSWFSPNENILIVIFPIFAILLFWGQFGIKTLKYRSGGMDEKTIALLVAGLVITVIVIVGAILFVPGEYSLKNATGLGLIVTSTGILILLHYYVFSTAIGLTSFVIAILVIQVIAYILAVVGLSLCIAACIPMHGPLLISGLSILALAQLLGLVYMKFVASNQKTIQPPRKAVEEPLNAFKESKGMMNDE

CCOC(=O)C1=C(C)NC(C)=C(C(=O)OC)C1c1cccc(Cl)c1Cl (stereo not drawn)
inactive: outcome [1] | Potency [2] | outcome [3] | Potency [4] | Potency [5] | Potency [6] | Potency [7] | Potency [8] | Potency [9]

CN(C)C/C=C(/c1ccc(Br)cc1)c1cccnc1
inactive: outcome [1] | Potency [2] | outcome [3] | Potency [4] | Potency [5] | Potency [6] | Potency [7] | Potency [10] | Potency [8] | Potency [9]

O=C(O)CCCCCCCC(=O)O
inactive: outcome [1] | Potency [2] | outcome [3] | Potency [4] | Potency [5] | Potency [6] | Potency [7] | Potency [10] | Potency [8] | Potency [9]

NC(=O)c1cn(Cc2c(F)cccc2F)nn1
inactive: outcome [1] | Potency [2] | outcome [3] | Potency [4] | Potency [5] | Potency [6] | Potency [7] | Potency [10] | Potency [8] | Potency [9]

CN(C)CCOC(=O)COc1ccc(Cl)cc1
inactive: outcome [1] | Potency [2] | outcome [3] | Potency [4] | Potency [5] | Potency [6] | Potency [7] | Potency [10] | Potency [8] | Potency [9]

NC(=O)c1ncn([C@@H]2O[C@H](CO)[C@@H](O)[C@H]2O)c1O
inactive: outcome [1] | Potency [2] | outcome [3] | Potency [4] | Potency [5] | Potency [6] | Potency [7] | Potency [10] | Potency [8] | Potency [9]

CC(C)[N+](C)(CCOC(=O)C1c2ccccc2Oc2ccccc21)C(C)C
inactive: outcome [1] | Potency [2] | outcome [3] | Potency [4] | Potency [5] | Potency [6] | Potency [7] | Potency [10] | Potency [8] | Potency [9]

Nc1c2c(nc3ccccc13)CCCC2O (stereo not drawn)
inactive: outcome [1] | Potency [2] | outcome [3] | Potency [4] | Potency [5] | Potency [6] | Potency [7] | Potency [10] | Potency [8] | Potency [9]

NC(Cc1ccc(Cl)cc1)C(=O)O (stereo not drawn)
inactive: outcome [1] | Potency [2] | outcome [3] | activity change, negative = cytotoxic [4] 11.6% [at 0.594 µM] | activity change, negative = cytotoxic [5] 15.2% [at 0.597 µM] | activity change, negative = cytotoxic [6] 16.4% [at 0.597 µM] | activity change, negative = cytotoxic [7] 16% [at 0.597 µM] | activity change, negative = cytotoxic [10] -1.75% [at 0.597 µM] | activity change, negative = cytotoxic [8] 9.97% [at 0.745 µM] | activity change, negative = cytotoxic [9] 23.4% [at 0.597 µM]

CN1C(=O)CC[C@H]1c1cccnc1
inactive: outcome [1] | Potency [2] | outcome [3] | Potency [4] | Potency [5] | Potency [6] | Potency [7] | Potency [10] | Potency [8] | Potency [9]

O=C1CC2(CCCC2)CC(=O)N1CCCCN1CCN(c2ncccn2)CC1
inactive: outcome [1] | Potency [2] | outcome [3] | Potency [4] | Potency [5] | Potency [6] | Potency [7] | Potency [10] | Potency [8] | Potency [9]

NC(N)=NC(=O)Cc1c(Cl)cccc1Cl
inactive: outcome [1] | Potency [2] | outcome [3] | Potency [4] | Potency [5] | Potency [6] | Potency [7] | Potency [10] | Potency [8]

CCCOc1ccccc1-c1nc2n[nH]nc2c(=O)[nH]1
inactive: outcome [1] | Potency [2] | outcome [3] | Potency [4] | Potency [5] | Potency [6] | Potency [7] | Potency [10] | Potency [8] | Potency [9]

NC(=O)N1c2ccccc2C=Cc2ccccc21
inactive: outcome [1] | Potency [2] | outcome [3] | Potency [4] | Potency [5] | Potency [6] | Potency [7] | Potency [10] | Potency [8] | Potency [9]

c1cnc(N2CCN(Cc3ccc4c(c3)OCO4)CC2)nc1
inactive: outcome [1] | Potency [2] | outcome [3] | Potency [4] | Potency [5] | Potency [6] | Potency [7] | Potency [10] | Potency [8] | Potency [9]

CN(C)C(=O)Oc1cccc([N+](C)(C)C)c1
inactive: outcome [1] | Potency [2] | outcome [3] | Potency [4] | Potency [5] | Potency [6] | Potency [7] | Potency [10] | Potency [8] | Potency [9]

CNCCC(Oc1ccccc1OC)c1ccccc1 (stereo not drawn)
inactive: outcome [1] | Potency [2] | outcome [3] | Potency [4] | Potency [5] | Potency [6] | Potency [7] | Potency [10] | Potency [8] | Potency [9]

C[C@H](CS)C(=O)N1CCC[C@H]1C(=O)O
inactive: outcome [1] | Potency [2] | outcome [3] | Potency [4] | Potency [5] | Potency [6] | Potency [7] | Potency [10] | Potency [8] | Potency [9]

C[C@@H](O)[C@H]1C(=O)N2C(C(=O)O)=C(SCCN=CN)C[C@H]12
inactive: outcome [1] | Potency [2] | outcome [3] | Potency [4] | Potency [5] | Potency [6] | Potency [7] | Potency [10] | Potency [8] | Potency [9]

CC(N=C(NC#N)Nc1ccncc1)C(C)(C)C (stereo not drawn)
inactive: outcome [1] | Potency [2] | outcome [3] | Potency [4] | Potency [5] | Potency [6] | Potency [7] | Potency [10] | Potency [8] | Potency [9]
